We go through 17 sequences from the supplement of paper PMC6555819.

The test has as its system PPARg:RXRa 90nM:30nM, anti-RXR (NR concentration 90 nM, RXRa partner concentration 30 nM). In words: PBM binding z-score (relative to random genomic background probes); higher = stronger binding; sequences stand for … in GC…GCGATTGACAGCGTAGAATGAAGG
The method, boiled down: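 Custom Agilent 4×180K protein-binding microarrays carried double-stranded probes, each with a 34-nt variable region. These regions held direct-repeat seeds, single-nucleotide variants, half-site ablations and random human genomic background sequences. Ligand-free nuclear receptor dimers were incubated on the arrays for 1 h, antibodies against each partner (one per run) detected binding, and scanned fluorescence was regression-normalized. Binding z-scores take the random background probes as reference.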
Take ATATGTAGGTTAGGATCATTCAGAAAGTAGGGAA: the PBM binding z-score came to 2.31.

In the case of CGAGCTAGGTCACCAGGACAGTGAAGAGGTTGGA, the PBM binding z-score stood at 2.68.

Sequence CCAGAAAGGTGAAAGGTAACTCAGTCTGGTACGC gave a PBM binding z-score of 6.27.

CGTCAAAGTTCAACTAAGGTAACGTATAGCACGC returned a PBM binding z-score of 4.48.

The sequence CGCACTAGGTCAAAGGACAGTGAAAGGCGACGTA had a PBM binding z-score of 8.98.

Sequence CGAACTAGGTTACCAGGACAGTGAAGAGGTTGGA displayed a PBM binding z-score of 2.52.

Turning to ATATGTAGGTTAGGGTCGTTCAGAAAGTAGGGAA, the PBM binding z-score stood at 4.12.

The sequence CGAACTAGGTCAAAGGACAGTGACAGGCGACGTA had a PBM binding z-score of 9.48.

As for CGTCCAAGGGCAGCAGGTCAGTGAAAGCGACGTG, the PBM binding z-score is -0.019.

Regarding CGAACTAGGTCACCAGGACACTGAAGAGGTTGGA, the PBM binding z-score is 6.92.

In turn, GCTTACGGGTCAAAGGTTACAGCATGAATAGAAT displayed a PBM binding z-score of 11.5.

TTACCAAGGTGAAAGGTCGTTGAAGCACGCCTTG came in with a PBM binding z-score of 9.79.

Turning to CGAACTAGGTCAAAGGACAATGAAAGGCGACGTA, the PBM binding z-score amounted to 9.41.

As to GCTTACGGGTCAAAGGTTATAGTATGAATAGAAT, the PBM binding z-score stood at 9.75.

CGTCCAAGGTCATAGGAGGTCACTGAAGACAGAT had a PBM binding z-score of 5.31.

ATCGAAAGGTCGACGAGGTGAGTATGCACCGTTT displayed a PBM binding z-score of 1.92.

In the case of CGAACTAGGTCTCCAGGACAGTGAAGAGGTTGGA, the PBM binding z-score came to 0.153.
